Where “and” joins values, the source holds several entries; their conditions need not be identical. Equal entries are not always repeated. Inconclusive results are not listed. Calls of active or inactive are those of the source. Unless noted, calls come from the whole dose curve; as a rule, active = well fitted curve in the direction sought with a large enough effect; inconclusive = small, poorly fitted or top-dose-only effect, or another doubt; inactive = no such curve, though single readings can be large; an effect the other way counts as inactive or inconclusive.
Experiments:
[1] = P-glycoprotein substrates identified in KB-8-5-11 adenocarcinoma cell line, qHTS therapeutic library screen (AID 1346987); note: nearly all actives have a fitted effect of over 65% in size; note: potency is the fitted concentration of half-maximal effect
Outline: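 Compounds are pinned in dose-response onto KB-8-5-11 cells (500 cells/well, colchicine-free medium) and left 72 h at 37 degree C. CellTiter-Glo luminescence then yields AC50 values.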

[2] = NS1 protein of Zika virus - qHTS assay to identify small molecule inhibitors in human HEK 293 cells (AID 1347053); note: nearly all actives have a fitted effect of over 55% in size; note: potency is the fitted concentration of half-maximal effect
Outline: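 In this cell-based screen, HEK 293 cultures received compound for one hour before Zika MR766 at MOI = 0.5. NS1 was quantified 24 hours later by TR-FRET, normalized to virus-free wells and infected wells.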

[3] = qHTS of pediatric cancer cell lines to identify multiple opportunities for drug repurposing: Primary screen for TC32 cells (AID 1347089); note: nearly all actives have a fitted effect of over 60% in size; note: potency is the fitted concentration of half-maximal effect
Outline: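 In the primary qHTS, MIPE compounds were tested at 11 concentrations (0.78 nM to 46 µM) and NPC compounds at 8 (0.59 nM to 46 µM) on TC32 cells for 48 h. CellTiter-Glo luminescence gave viability.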

[4] = qHTS of pediatric cancer cell lines to identify multiple opportunities for drug repurposing: Primary screen for DAOY cells (AID 1347090); note: nearly all actives have a fitted effect of over 55% in size; note: potency is the fitted concentration of half-maximal effect
Outline: (§1)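 Cell viability, CellTiter-Glo luminescence; 500-1,000 cells/well, 8- or 11-point titration, 48 h compound exposure at 37 degrees C, 5% CO2. Controls: DMSO neutral, bortezomib 2.3 µM final as positive.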

[5] = qHTS of pediatric cancer cell lines to identify multiple opportunities for drug repurposing: Primary screen for SJ-GBM2 cells (AID 1347091); note: potency is the fitted concentration of half-maximal effect
Outline: as §1

[6] = qHTS of pediatric cancer cell lines to identify multiple opportunities for drug repurposing: Primary screen for A673 cells (AID 1347092); note: nearly all actives have a fitted effect of over 45% in size; note: potency is the fitted concentration of half-maximal effect
Outline: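 48 h compound exposure, A673, 500-1,000 cells/well, 37 degrees C/5% CO2. MIPE: 11-point, 0.78 nM-46 µM; NPC: 8-point, 0.59 nM-46 µM (final). Readout CellTiter-Glo luminescence after 15 min RT.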

[7] = qHTS of pediatric cancer cell lines to identify multiple opportunities for drug repurposing: Primary screen for SK-N-MC cells (AID 1347093); note: potency is the fitted concentration of half-maximal effect
Outline: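 Metabolically active cells were quantified by ATP-dependent luminescence (CellTiter-Glo, 15 min at room temperature) following 48 h treatment. Cells had been plated at 500-1,000 per well and settled for 5 h beforehand.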

[8] = qHTS of pediatric cancer cell lines to identify multiple opportunities for drug repurposing: Primary screen for BT-37 cells (AID 1347094); note: potency is the fitted concentration of half-maximal effect
Outline: (§2)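 Readout: CellTiter-Glo luminescence, 48 h treatment. Controls DMSO (neutral) and bortezomib 2.3 µM final (positive). Potency and efficacy taken from primary-screen concentration-response curves.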

[9] = qHTS of pediatric cancer cell lines to identify multiple opportunities for drug repurposing: Primary screen for NB-EBc1 cells (AID 1347095); note: potency is the fitted concentration of half-maximal effect
Outline: as §2

[10] = Natriuretic polypeptide receptor (hNpr1) antagonism - Pilot counterscreen GloSensor control cell line (AID 1347045; calls by dose curve)
Outline: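 Control counterscreen: luciferase cGMP-biosensor HEK293 cells (no Npr1) received compound for 30 min at room temperature after GloSensor substrate loading. Luminescence was measured before and 20 min after soluble guanylyl cyclase activation by 50 uM nitroprusside.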

[11] = target: Atrial natriuretic peptide receptor 2 (Homo sapiens) (UniProt P20594); assay: Natriuretic polypeptide receptor (hNpr2) antagonism - Pilot subtype selectivity assay (AID 1347050; calls by dose curve)
Chain of Atrial natriuretic peptide receptor 2 (Homo sapiens) (P20594 whole entry, looked up): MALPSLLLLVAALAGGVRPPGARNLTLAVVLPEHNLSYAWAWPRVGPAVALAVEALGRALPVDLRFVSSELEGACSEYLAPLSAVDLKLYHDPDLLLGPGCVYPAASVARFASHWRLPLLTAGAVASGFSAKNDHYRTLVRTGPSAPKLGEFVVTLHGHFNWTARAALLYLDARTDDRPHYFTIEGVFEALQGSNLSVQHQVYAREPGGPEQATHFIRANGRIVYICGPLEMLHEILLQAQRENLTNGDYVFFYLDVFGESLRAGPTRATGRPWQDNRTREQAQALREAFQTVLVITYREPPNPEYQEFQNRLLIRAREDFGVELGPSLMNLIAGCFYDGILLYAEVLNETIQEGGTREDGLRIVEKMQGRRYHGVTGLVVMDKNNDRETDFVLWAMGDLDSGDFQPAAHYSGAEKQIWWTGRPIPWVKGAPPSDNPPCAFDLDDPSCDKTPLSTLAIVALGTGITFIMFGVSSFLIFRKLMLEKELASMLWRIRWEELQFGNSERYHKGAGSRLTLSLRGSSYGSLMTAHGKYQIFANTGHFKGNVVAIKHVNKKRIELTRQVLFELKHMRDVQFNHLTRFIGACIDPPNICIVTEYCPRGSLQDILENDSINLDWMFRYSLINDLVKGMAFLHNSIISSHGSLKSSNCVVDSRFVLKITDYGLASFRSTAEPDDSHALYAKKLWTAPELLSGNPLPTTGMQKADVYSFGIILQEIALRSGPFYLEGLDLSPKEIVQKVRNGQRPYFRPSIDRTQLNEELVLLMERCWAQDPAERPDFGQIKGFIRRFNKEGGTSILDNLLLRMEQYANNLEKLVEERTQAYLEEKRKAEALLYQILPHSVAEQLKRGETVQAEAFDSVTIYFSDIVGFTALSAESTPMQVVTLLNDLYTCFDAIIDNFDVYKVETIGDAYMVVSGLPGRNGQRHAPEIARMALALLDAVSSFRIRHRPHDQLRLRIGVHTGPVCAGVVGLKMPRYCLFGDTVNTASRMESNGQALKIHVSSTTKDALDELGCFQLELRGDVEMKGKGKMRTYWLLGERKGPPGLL
Outline: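 Antagonist mode: compounds (LOPAC1280, seven 1:5 dilutions) added 30 min before 1 nM hNppC stimulation of hNpr2-HEK293 cGMP-sensor cells; luminescence read before and 20 min after agonist at ambient temperature.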

[12] = target: T1, Tyrosine-protein phosphatase non-receptor type substrate 1 (Homo sapiens) + Leukocyte surface antigen CD47 (Homo sapiens) (UniProt P78324+Q08722); assay: CD47-SIRPalpha protein protein interaction - LANCE assay qHTS validation (AID 1347057; active = well fitted curve in the direction sought with a large enough effect in the signal ratio, with a control signal flat, not every such curve was filed as active; the % refers to the signal ratio)
T1 sequence (P78324 whole entry, looked up, the tested form may be a part): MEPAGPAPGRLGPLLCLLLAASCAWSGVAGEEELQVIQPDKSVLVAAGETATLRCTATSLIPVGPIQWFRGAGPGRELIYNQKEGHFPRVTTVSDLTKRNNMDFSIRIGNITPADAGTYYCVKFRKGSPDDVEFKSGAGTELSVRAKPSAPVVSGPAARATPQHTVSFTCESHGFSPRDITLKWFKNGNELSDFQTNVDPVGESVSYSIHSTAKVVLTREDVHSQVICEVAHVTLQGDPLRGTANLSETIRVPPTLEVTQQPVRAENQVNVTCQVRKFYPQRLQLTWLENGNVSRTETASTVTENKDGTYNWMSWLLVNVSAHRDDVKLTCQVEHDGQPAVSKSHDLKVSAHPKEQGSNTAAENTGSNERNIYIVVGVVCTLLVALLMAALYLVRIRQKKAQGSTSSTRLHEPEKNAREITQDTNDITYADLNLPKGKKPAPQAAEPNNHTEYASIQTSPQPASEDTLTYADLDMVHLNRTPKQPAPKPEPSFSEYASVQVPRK
T1 sequence (Q08722 whole entry, looked up, the tested form may be a part): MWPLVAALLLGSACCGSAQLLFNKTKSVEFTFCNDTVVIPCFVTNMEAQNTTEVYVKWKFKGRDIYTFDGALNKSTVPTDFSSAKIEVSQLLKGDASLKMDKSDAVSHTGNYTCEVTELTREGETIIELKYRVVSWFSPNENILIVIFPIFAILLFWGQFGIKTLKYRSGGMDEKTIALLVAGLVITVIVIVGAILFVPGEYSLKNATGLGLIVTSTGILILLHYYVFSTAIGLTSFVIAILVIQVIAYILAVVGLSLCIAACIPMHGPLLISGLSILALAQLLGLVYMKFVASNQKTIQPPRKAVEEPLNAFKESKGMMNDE
Outline: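 Inhibition of soluble CD47/SIRPalpha ectodomain association by titrated compounds, measured as 665/615 nm time-resolved FRET ratio after sequential 30 min room-temperature incubations.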

[13] = target: T1, Tyrosine-protein phosphatase non-receptor type substrate 1 (Homo sapiens) + Leukocyte surface antigen CD47 (Homo sapiens); assay: CD47-SIRPalpha protein protein interaction - HTRF assay qHTS validation (AID 1347058; active = well fitted curve in the direction sought with a large enough effect in the signal ratio, not every such curve was filed as active; the % refers to the signal ratio)
Outline: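 Soluble extracellular domains (6His-CD47, Avi-tag-biotinylated SIRPalpha) in PBS pH 7.4 with 0.05% IGEPAL CA-630. Compounds were preincubated 30 min at RT with CD47 and anti-His-Eu, then SIRPalpha and SAV-XL665 were added. TR-FRET 665/615 ratio.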

[14] = target: T1, Tyrosine-protein phosphatase non-receptor type substrate 1 (Homo sapiens) + Leukocyte surface antigen CD47 (Homo sapiens); assay: CD47-SIRPalpha protein protein interaction - Alpha assay qHTS validation (AID 1347059);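 note: bead proximity luminescence from CD47 binding SIRPalpha after compound preincubation with SIRPalpha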
Outline: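 AlphaScreen signal between CD47-His (12.5 nM) and biotin-SIRPalpha (25 nM) soluble extracellular domains, bead-captured via Ni-NTA and streptavidin. Compounds, in 7-point titrations, met SIRPalpha 30 min before CD47; PBS pH 7.4 with 0.05% IGEPAL.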

[15] = target: Parathyroid hormone/parathyroid hormone-related peptide receptor (Homo sapiens) (UniProt Q03431); assay: qHTS for PTHR1 Agonists: Optimization Screen against the NCGC LOPAC library (AID 1347079);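 note: GloSensor cAMP luminescence in HEK-293 GP2 cells expressing human PTHR1 with IBMX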
Chain of Parathyroid hormone/parathyroid hormone-related peptide receptor (Homo sapiens) (Q03431 whole entry, looked up): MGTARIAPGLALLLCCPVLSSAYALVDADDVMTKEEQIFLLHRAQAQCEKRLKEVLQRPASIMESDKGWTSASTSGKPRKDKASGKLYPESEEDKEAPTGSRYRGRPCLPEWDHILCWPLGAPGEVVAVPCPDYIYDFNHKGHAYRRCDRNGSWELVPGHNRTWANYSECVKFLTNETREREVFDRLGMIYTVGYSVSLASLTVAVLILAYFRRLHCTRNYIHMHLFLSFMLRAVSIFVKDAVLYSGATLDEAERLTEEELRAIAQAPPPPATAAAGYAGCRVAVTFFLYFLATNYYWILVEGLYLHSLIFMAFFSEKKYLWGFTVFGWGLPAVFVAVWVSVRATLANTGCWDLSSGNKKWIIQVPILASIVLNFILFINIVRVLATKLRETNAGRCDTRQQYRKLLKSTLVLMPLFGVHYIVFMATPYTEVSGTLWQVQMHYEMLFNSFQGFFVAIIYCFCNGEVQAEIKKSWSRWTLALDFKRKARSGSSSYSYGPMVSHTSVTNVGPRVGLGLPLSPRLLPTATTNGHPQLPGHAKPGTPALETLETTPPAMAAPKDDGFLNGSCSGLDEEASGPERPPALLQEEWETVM
Outline: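 HEK-293 GP2 cells, PTHR1 + GloSensor cAMP; 3000 cells/well, o/n. Luciferin + IBMX 0.5mM each (stock), 1 hr 37C. Cpd titration, 1 hr 37C. Lum after 15 min RT. Ctrl M-PTH(1-15) top 10uM.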

[16] = P-glycoprotein substrates identified in KB-3-1 adenocarcinoma cell line, qHTS therapeutic library screen (AID 1346986); conditions: KB-3-1 parental cells viability, CellTiter-Glo, 72 h; at 44.5 µM (top of the series); note: nearly all actives have a fitted effect of over 60% in size
Outline: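 Viability read by CellTiter-Glo after 72 h compound exposure in dose-response of KB-3-1 and KB-8-5-11 (P-gp-high) cells. Hits needed AC50 < 10 uM, >50% maximum response and curve class -1.1 to -2.4. Cherry-picks retested ± tariquidar, including pcDNA/MDR-19 HEK-293 pair.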

[17] = target: Atrial natriuretic peptide receptor 1 (Homo sapiens) (UniProt P16066); assay: Natriuretic polypeptide receptor (hNpr1) antagonism - Pilot screen (AID 1347049; calls by dose curve;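 note: HEK293 cells with hNpr1 and GloSensor cGMP luciferase stimulated by 0.1 nM hNppA; agonist-evoked cGMP luminescence read 20 min after hNppA addition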)
Chain of Atrial natriuretic peptide receptor 1 (Homo sapiens) (P16066 whole entry, looked up): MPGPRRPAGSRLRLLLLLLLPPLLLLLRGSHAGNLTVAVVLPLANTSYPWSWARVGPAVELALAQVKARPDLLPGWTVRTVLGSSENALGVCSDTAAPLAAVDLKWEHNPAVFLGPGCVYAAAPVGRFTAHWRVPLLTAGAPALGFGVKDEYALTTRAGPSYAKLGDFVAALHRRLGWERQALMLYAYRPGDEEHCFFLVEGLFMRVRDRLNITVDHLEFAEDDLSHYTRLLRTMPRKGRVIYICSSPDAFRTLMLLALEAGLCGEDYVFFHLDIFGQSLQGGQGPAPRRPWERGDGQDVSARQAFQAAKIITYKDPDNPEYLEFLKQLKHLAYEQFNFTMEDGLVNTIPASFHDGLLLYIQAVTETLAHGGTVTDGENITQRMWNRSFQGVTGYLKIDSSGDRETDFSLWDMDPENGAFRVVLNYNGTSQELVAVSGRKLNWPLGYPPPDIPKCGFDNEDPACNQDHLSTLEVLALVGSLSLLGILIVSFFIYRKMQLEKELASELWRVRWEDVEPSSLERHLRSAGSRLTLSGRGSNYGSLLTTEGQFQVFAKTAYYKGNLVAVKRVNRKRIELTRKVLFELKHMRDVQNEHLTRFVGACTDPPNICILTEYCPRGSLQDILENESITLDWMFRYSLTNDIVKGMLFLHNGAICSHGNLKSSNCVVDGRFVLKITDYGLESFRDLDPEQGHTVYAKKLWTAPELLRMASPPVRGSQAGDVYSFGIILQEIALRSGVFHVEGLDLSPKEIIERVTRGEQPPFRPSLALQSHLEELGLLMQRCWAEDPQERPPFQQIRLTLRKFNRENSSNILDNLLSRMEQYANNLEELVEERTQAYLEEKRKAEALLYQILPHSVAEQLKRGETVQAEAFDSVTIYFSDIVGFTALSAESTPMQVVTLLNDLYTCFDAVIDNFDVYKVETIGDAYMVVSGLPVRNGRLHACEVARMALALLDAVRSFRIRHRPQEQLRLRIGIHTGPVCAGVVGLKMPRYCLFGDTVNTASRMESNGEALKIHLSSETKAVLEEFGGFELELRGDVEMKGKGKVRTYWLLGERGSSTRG
Outline: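 Receptor antagonism read as cGMP-dependent luminescence in hNpr1/pGS-40F HEK293 cells: pre-read after 30 min compound exposure, post-read 20 min after hNppA agonist at 0.1 nM final, all at room temperature, protected from light; A-71915 titration as control.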

Measured: Potency

Nc1nc(N)nc(-c2cc(Cl)ccc2Cl)n1
inactive: [1] | [2] | [3] | [4] | [5] | [6] | [7] | [8] | [9]

N[C@@H](Cc1ccc(O)c(O)c1)C(=O)O
inactive: [1] | [10] | [11] | [2] | [12] | [13] | [14] | [15] | [3] | [4] | [5] | [8] | [9]
active: [7] 18.7 µM

COC(=O)Nc1nc2ccc(S(=O)c3ccccc3)cc2[nH]1 (stereo not drawn)
active: [1] 10.5 µM | [3] 1.18 µM | [4] 841 nM and 14.8 µM | [5] 596 nM and 14.8 µM | [6] 841 nM and 9.35 µM | [7] 376 nM and 8.33 µM | [8] 1.55 µM
inactive: [2]

CC1=NN(c2ccccc2)C(=O)C1
inactive: [16] | [2] | [5] | [6] | [7] | [8] | [9]

CN(C)CCc1c[nH]c2ccc(CS(=O)(=O)N3CCCC3)cc12
inactive: [1] | [2] | [3] | [4] | [5] | [6] | [7] | [8] | [9]

CC1CC2C3CCC4=CC(=O)C=C[C@]4(C)[C@@]3(F)[C@@H](O)C[C@]2(C)[C@@]1(O)C(=O)CO (stereo partly drawn)
active: [7] 13.2 µM
inactive: [1] | [10] | [17] | [11] | [2] | [12] | [13] | [14] | [15] | [3] | [4] | [5] | [8]

Cc1oc(=O)oc1CN1CCN(c2cc3c(cc2F)c(=O)c(C(=O)O)c2n3C(C)S2)CC1 (stereo not drawn)
inactive: [16] | [2] | [5] | [6] | [7] | [8] | [9]

CCCCS(=N)(=O)CCC(N)C(=O)O (stereo not drawn)
inactive: [1] | [10] | [17] | [11] | [2] | [12] | [13] | [14] | [15] | [3] | [4] | [5] | [8] | [9]
active: [6] 23.5 µM

CC(C(=O)O)c1ccc2c(c1)CC(=O)c1ccccc1S2 (stereo not drawn)
inactive: [16] | [2] | [3] | [5]

CCc1c2c(nc3ccc(OC(=O)N4CCC(N5CCCCC5)CC4)cc13)-c1cc3c(c(=O)n1C2)COC(=O)[C@]3(O)CC
active: [2] 0.332 µM | [3] 236 nM and 739 nM | [4] 13.3 µM and 1.48 µM | [5] 1.19 µM and 590 nM | [6] 1.06 µM and 590 nM | [7] 106 nM and 105 nM | [8] 389 nM and 544 nM | [9] 1.19 µM and 332 nM
inactive: [1]

CCn1cc(C(=O)O)c(=O)c2cc(F)c(N3CCNCC3)nc21
inactive: [1] | [2] | [3] | [4] | [5] | [6] | [7] | [8] | [9]

C#CCN[C@@H]1CCc2ccccc21
inactive: [1] | [2] | [3] | [4] | [5] | [6] | [7] | [8]

N[C@@H](C(=O)N[C@@H]1C(=O)N2C(C(=O)O)=C(Cl)CS[C@H]12)c1ccccc1
inactive: [1] | [2] | [3] | [4] | [5] | [6] | [7] | [8]

CC(C)C1CCC(C(=O)N[C@H](Cc2ccccc2)C(=O)O)CC1 (stereo partly drawn)
inactive: [1] | [2] | [3] | [4] | [5] | [6] | [7] | [8]

CC(=O)[C@H]1CC[C@H]2[C@@H]3CC=C4C[C@@H](O)CC[C@]4(C)[C@H]3CC[C@]12C
inactive: [1] | [2] | [3] | [5] | [6] | [7] | [8]

CN(CCOc1ccc(CC2SC(=O)NC2=O)cc1)c1ccccn1 (stereo not drawn)
inactive: [1] | [2] | [4] | [5] | [6] | [8]

CCC(C)(C)c1ccc(CC(C)CN2C[C@@H](C)O[C@@H](C)C2)cc1 (stereo partly drawn)
inactive: [1] | [2] | [3] | [5] | [8]

CCCN[C@H]1CCc2nc(N)sc2C1
inactive: [1] | [2] | [3] | [4] | [5] | [6] | [8] | [9]

O=C(NCC1CN(c2ccc(N3CCOCC3=O)cc2)C(=O)O1)c1ccc(Cl)s1 (stereo not drawn)
inactive: [1] | [2] | [5] | [6] | [8] | [9]

COc1ccc2c(c1)c(CC(=O)OCC(=O)O)c(C)n2C(=O)c1ccc(Cl)cc1
inactive: [1] | [2] | [3] | [4] | [5] | [6] | [8] | [9]

O=S(=O)(O)CCS
inactive: [1] | [2] | [4] | [5] | [6] | [8]

S=P(N1CC1)(N1CC1)N1CC1
inactive: [1] | [2] | [3] | [4] | [5]
active: [6] 23.5 µM | [7] 3.72 µM | [9] 1.05 µM

Source: PubChem BioAssay (NCATS)
